We go through 27 compounds from paper PMC5540273 (PLoS ONE, 2017).
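Also: KINOMEscan kinase panel screen.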

In the first experiment the test system is FLT4. As to conditions: concentration: 1 μM,replicates: in singlicate; n = 1.
Regarding `CN(C)CC(O)COc1ccc(Nc2nccc(-c3cnn4nc(N5CCOCC5)ccc34)n2)cc1` (stereo not shown) [GW767488], the “%Inh” value came to 24%.

Regarding `Cc1cc2cn[nH]c2cc1-c1cccc2c(N)c(C(N)=O)nnc12`, the “%Inh” value was determined as 2%.

With `Nc1nc(Nc2ccccc2)cc(-c2ccc3c(N)n[nH]c3c2)n1` [GSK2225749], the “%Inh” value turned out to be 9%.

With `Cl.Oc1cc(-c2nc(-c3ccccc3)[nH]c2-c2ccncc2)ccc1Cl` [SB-386023], the “%Inh” value came out at 8%.

`C[C@@H](Oc1cc(-c2cnn(C3CCNCC3)c2)cnc1N)c1c(Cl)ccc(F)c1Cl`: the “%Inh” value came to 4%.

`C=CC(=O)Nc1cc2c(Nc3ccc(F)c(Cl)c3)ncnc2cc1OCCCN1CCOCC1` [GW781483]: the “%Inh” value was 0%.

Regarding `Cl.Cl.NC[C@H](CC1CCCCC1)NC(=O)c1cc(Br)c(-c2ccnc3[nH]ccc23)s1` [GSK1581427], the “%Inh” value amounted to 22%.

Regarding `Cc1ccc(-n2nc(C(C)(C)C)cc2NC(=O)Nc2ccc(OCCN3CCOCC3)c3ccccc23)cc1` [GW839464], the “%Inh” value is 58%.

For the compound `CC(C)Nc1cc(-c2ccc3c(N)n[nH]c3c2)nc(N)n1` [GSK2221681], the “%Inh” value is listed as 14%.

Take `CCN(CC)CCCCNc1ncc2cc(-c3c(Cl)cccc3Cl)c(NC(=O)NC(C)(C)C)nc2n1`: the “%Inh” value is given as 83%.

For the compound `Cc1ccc2c(-c3ccncc3)c(-c3ccc(F)cc3)nn2c1.Cl` [GW461484], the “%Inh” value came out at 0%.

As for `COc1ccc(C[C@@H](CN)NC(=O)c2cc(Br)c(-c3ccnc4[nH]ccc34)s2)cc1.Cl.Cl` [GSK1389063], the “%Inh” value was determined as 73%.

Consider `C[C@H]1Oc2cc(cnc2N)-c2c(nn(C)c2C#N)CN(C)C(=O)c2ccc(F)cc21`, for which the “%Inh” value is given as 0%.

In the case of `CCN(CC)CCOc1ccc(Nc2ncc3cc(-c4c(Cl)cccc4Cl)c(=O)n(C)c3n2)cc1` [SB-601273], the “%Inh” value was 95.8%.

With `NC(=O)c1cc(-c2ccccc2)cc2c(C3CCNCC3)c[nH]c12` [GSK301362], the “%Inh” value was determined as 12%.

Another experiment has as its system FRK. As to conditions: concentration: 1 μM,replicates: in singlicate; n = 1.
As for `CN(C)CCOc1ccc(-c2cc(-c3c[nH]nc3-c3ccccn3)ccn2)cc1` [GW835314], the “%Inh” value is recorded as 10%.

On to `CC(C)N1C(=O)Cc2cc(Nc3ncc(C(F)(F)F)c(NCc4cccc(S(C)(=O)=O)c4)n3)ccc21`, for which the “%Inh” value is on record as 0%.

Consider `O=C(NCCNc1ccnc(NCc2ccc(F)cc2)n1)c1cc2ccccc2s1` [GSK1379944], for which the “%Inh” value was determined as 15%.

As to `CCn1c(-c2nonc2N)nc2c(C#CC(C)(C)O)nc(OCCN)cc21.Cl.Cl` [GSK902056], the “%Inh” value was 6%.

Consider `Cc1occc1-c1nc(N)c(OC[C@@H](N)Cc2c[nH]c3ccccc23)cc1-c1cc2c(C)n[nH]c2cn1` [GSK1660450], for which the “%Inh” value was 75%.

Turning to `Cl.Cl.NC[C@H](Cc1ccc(C(F)(F)F)cc1)NC(=O)c1cc(Br)c(-c2ccnc3[nH]ccc23)s1` [GSK1487252], the “%Inh” value came out at 15%.

Regarding `C[C@@H]1CCN(C(=O)CC#N)C[C@@H]1N(C)c1ncnc2[nH]ccc12`, the “%Inh” value was 0%.

As for `CNC(=O)c1ccccc1Sc1ccc2c(/C=C/c3ccccn3)n[nH]c2c1`, the “%Inh” value is 0%.

Consider `Cc1n[nH]c2ccc(-c3cc(OC[C@@H](N)Cc4ccccc4)cnc3-c3ccoc3)cc12.O=C(O)C(F)(F)F.O=C(O)C(F)(F)F` [GSK507358], for which the “%Inh” value was 0%.

`O=C(NCCCN1CCOC1=O)c1cnc(NCc2cc(Cl)ccc2Cl)nc1NC1CCCC1`: the “%Inh” value amounted to 18%.

As for `Cl.Cl.Nc1nc(-c2ccc3c(N)n[nH]c3c2)cc(N2CCCC(NC(=O)c3ccccc3)C2)n1` (stereo not shown) [GSK2286775], the “%Inh” value is 0%.

As to `Cc1cc(C(=O)Nc2ccc(Oc3ccc4nc(NC(=O)C5CC5)cn4n3)cc2)nn1-c1ccccc1`, the “%Inh” value worked out at 0%.

Consider `CN(C)CC(O)COc1ccc(Nc2nccc(-c3cnn4nc(N5CCOCC5)ccc34)n2)cc1` (stereo not shown) [GW767488], for which the “%Inh” value is 0%.

In the case of `Cc1cc2cn[nH]c2cc1-c1cccc2c(N)c(C(N)=O)nnc12`, the “%Inh” value amounted to 31%.

For the compound `Nc1nc(Nc2ccccc2)cc(-c2ccc3c(N)n[nH]c3c2)n1` [GSK2225749], the “%Inh” value is listed as 0%.

Turning to `Cl.Oc1cc(-c2nc(-c3ccccc3)[nH]c2-c2ccncc2)ccc1Cl` [SB-386023], the “%Inh” value is recorded as 73%.

Regarding `C[C@@H](Oc1cc(-c2cnn(C3CCNCC3)c2)cnc1N)c1c(Cl)ccc(F)c1Cl`, the “%Inh” value is reported as 36%.

Regarding `C=CC(=O)Nc1cc2c(Nc3ccc(F)c(Cl)c3)ncnc2cc1OCCCN1CCOCC1` [GW781483], the “%Inh” value is listed as 30%.

`Cl.Cl.NC[C@H](CC1CCCCC1)NC(=O)c1cc(Br)c(-c2ccnc3[nH]ccc23)s1` [GSK1581427]: the “%Inh” value was 19%.
